In the supplement of paper PMC10849652:
Targets with a hit are over-represented here; the source holds about 7,900 in all. About 0.6% of all pairs of compound and target were hits. Unmarked numbers belong to inactive results.

Assays:
Experiment in all cases: log2 fold change, soluble protein after heating vs DMSO (PISA); higher = thermal stabilisation; K562 cells, 10 uM, 30 min; active = over 0.2 and 3.5 SD of the protein, either way, in both replicates (recomputed)
[1] = compound: CC[C@@H]1C(=O)N(C)c2cnc(Nc3ccc(C(=O)NC4CCN(C)CC4)cc3OC)nc2N1C1CCCC1
How it was run: (§1)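 K562 cells at 2×10^6 cells/mL were exposed to 10 μM compound for 30 min, then aliquots were heated for 3 min across 48°C-58°C, pooled, and extracted in PBS containing 0.5% NP-40 at 4°C. The supernatant after 21,000xg for 90 min was taken as soluble protein and measured by TMTpro 16plex LC-MS/MS with channel sums equalised. Thermal stability is reported relative to control samples, with values from duplicates. Fold changes are given on a log2 scale.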

volasertib = compound: CC[C@@H]1C(=O)N(C)c2cnc(Nc3ccc(C(=O)N[C@H]4CC[C@H](N5CCN(CC6CC6)CC5)CC4)cc3OC)nc2N1C(C)C [volasertib]
How it was run: as §1

[2] = compound: CC[C@H](C)N1C=C(C2=C(C=C(C=C21)C3=CN=C(C=C3)N4CCNCC4)C(=O)NCC5=C(C=C(NC5=O)C)C)C
How it was run: as §1

epoxomicin = compound: CC[C@H](C)[C@@H](C(=O)N[C@@H]([C@@H](C)O)C(=O)N[C@@H](CC(C)C)C(=O)[C@]1(CO1)C)NC(=O)[C@H]([C@@H](C)CC)N(C)C(=O)C [epoxomicin]
How it was run: as §1

[3] = compound: CCn1c(C(=O)N(C2CC2)C2CC2)cc2c3c(ncn3C)c(Nc3cc(C)n(C)n3)nc21
How it was run: as §1

[4] = compound: CCn1cc(-c2ccnc3[nH]c(-c4cccc(CN(C)C)c4)cc23)c(-c2ccc(NC(=O)N(C)C)cc2)n1
How it was run: as §1

[5] = compound: CN(C)CC(=O)Nc1ccc2[nH]c(=O)c3ccccc3c2c1
How it was run: as §1

rosiglitazone = compound: CN(CCOC1=CC=C(C=C1)C[C@H]2C(=O)NC(=O)S2)C3=CC=CC=N3 (racemic) [rosiglitazone]
How it was run: as §1

[6] = compound: CN1C2=C(C3=C1C(=O)N(N=C3)CC4=CC(=CC=C4)N)SC(=C2)S(=O)C
How it was run: as §1

[7] = compound: CN1CCC(CNc2ccc3ncc(-c4cccc(OC(F)(F)F)c4)n3n2)CC1
How it was run: as §1

saracatinib = compound: CN1CCN(CCOc2cc(OC3CCOCC3)c3c(Nc4c(Cl)ccc5c4OCO5)ncnc3c2)CC1 [saracatinib]
How it was run: as §1

sotrastaurin = compound: CN1CCN(c2nc(C3=C(c4c[nH]c5ccccc45)C(=O)NC3=O)c3ccccc3n2)CC1 [sotrastaurin]
How it was run: as §1

alvocidib = compound: CN1CC[C@H](c2c(O)cc(O)c3c(=O)cc(-c4ccccc4Cl)oc23)[C@H](O)C1 [alvocidib]
How it was run: as §1

Tubastatin A = compound: CN1CCc2c(c3ccccc3n2Cc2ccc(C(=O)NO)cc2)C1 [Tubastatin A]
How it was run: as §1

[8] = compound: CNC(=O)C1=CC=CC=C1NC2=NC(=NC=C2Cl)NC3=C(C=C(C=C3)N4CCOCC4)OC
How it was run: as §1

defactinib = compound: CNC(=O)c1ccc(Nc2ncc(C(F)(F)F)c(NCc3nccnc3N(C)S(C)(=O)=O)n2)cc1 [defactinib]
How it was run: as §1

rucaparib = compound: CNCc1ccc(-c2[nH]c3cc(F)cc4c3c2CCNC4=O)cc1 [rucaparib]
How it was run: as §1

[9] = compound: CNc1nc(-c2ccc3c(N)n[nH]c3c2)cc(N2C[C@@H](C(=O)NC3CCCCC3)CC[C@H]2C)n1
How it was run: as §1

encorafenib = compound: COC(=O)N[C@@H](C)CNc1nccc(-c2cn(C(C)C)nc2-c2cc(Cl)cc(NS(C)(=O)=O)c2F)n1 [encorafenib]
How it was run: as §1

[10] = compound: COC(=O)[C@H](CCSC)NC(=O)C1=C(C=C(C=C1)NC[C@H](CS)N)C2=CC=CC=C2
How it was run: as §1

Sequence of UniProt Q9H467 (Q9H467 whole entry, looked up): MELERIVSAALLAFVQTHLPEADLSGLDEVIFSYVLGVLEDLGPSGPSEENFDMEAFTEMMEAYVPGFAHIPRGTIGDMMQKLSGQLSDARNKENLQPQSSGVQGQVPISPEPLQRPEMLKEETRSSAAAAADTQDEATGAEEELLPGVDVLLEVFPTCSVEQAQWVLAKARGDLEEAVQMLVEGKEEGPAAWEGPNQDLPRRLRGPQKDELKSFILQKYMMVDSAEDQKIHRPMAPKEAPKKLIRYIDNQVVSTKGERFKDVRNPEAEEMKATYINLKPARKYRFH
Sequence of UniProt Q96E09 (Q96E09 whole entry, looked up): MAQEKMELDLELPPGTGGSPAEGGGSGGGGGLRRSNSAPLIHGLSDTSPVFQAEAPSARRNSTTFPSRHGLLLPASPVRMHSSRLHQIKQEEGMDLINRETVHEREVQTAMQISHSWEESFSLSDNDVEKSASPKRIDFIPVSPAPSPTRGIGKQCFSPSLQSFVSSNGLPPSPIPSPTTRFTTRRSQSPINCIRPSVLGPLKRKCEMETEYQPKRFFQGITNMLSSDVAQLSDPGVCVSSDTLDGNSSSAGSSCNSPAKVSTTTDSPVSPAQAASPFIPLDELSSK
Sequence of UniProt Q14118 (Q14118 whole entry, looked up): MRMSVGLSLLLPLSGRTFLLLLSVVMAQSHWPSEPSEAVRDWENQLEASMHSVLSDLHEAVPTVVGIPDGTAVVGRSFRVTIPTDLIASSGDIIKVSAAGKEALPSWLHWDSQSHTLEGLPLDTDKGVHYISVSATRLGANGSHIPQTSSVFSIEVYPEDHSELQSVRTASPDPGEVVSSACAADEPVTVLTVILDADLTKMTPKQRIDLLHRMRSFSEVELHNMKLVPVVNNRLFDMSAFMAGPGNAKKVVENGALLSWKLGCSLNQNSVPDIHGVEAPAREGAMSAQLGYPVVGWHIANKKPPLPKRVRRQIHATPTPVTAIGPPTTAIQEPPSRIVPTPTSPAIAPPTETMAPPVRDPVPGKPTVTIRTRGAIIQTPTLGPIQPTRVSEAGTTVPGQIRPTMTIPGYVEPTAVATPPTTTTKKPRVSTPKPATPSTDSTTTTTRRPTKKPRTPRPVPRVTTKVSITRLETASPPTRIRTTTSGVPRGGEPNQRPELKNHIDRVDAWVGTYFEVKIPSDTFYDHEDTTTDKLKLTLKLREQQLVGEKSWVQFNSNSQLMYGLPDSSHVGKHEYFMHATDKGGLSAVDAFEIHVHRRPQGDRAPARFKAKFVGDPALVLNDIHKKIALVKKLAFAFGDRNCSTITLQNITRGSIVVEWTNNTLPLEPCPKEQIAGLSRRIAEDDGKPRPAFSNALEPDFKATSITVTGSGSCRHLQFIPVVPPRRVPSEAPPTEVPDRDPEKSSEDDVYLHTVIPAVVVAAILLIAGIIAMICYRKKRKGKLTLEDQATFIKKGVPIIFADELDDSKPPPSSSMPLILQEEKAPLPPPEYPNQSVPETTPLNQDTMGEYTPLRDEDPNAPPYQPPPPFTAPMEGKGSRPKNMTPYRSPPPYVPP
Sequence of UniProt Q6IAN0 (Q6IAN0 whole entry, looked up): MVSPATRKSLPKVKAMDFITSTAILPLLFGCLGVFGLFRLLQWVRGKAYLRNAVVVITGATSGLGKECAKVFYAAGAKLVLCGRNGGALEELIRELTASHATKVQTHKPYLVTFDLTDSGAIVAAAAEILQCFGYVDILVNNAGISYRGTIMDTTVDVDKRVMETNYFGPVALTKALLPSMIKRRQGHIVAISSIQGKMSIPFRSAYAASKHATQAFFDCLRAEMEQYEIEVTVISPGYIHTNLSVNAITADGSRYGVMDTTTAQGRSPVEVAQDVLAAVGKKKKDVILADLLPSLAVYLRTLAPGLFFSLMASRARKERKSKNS
Sequence of UniProt Q9NV70 (Q9NV70 whole entry, looked up): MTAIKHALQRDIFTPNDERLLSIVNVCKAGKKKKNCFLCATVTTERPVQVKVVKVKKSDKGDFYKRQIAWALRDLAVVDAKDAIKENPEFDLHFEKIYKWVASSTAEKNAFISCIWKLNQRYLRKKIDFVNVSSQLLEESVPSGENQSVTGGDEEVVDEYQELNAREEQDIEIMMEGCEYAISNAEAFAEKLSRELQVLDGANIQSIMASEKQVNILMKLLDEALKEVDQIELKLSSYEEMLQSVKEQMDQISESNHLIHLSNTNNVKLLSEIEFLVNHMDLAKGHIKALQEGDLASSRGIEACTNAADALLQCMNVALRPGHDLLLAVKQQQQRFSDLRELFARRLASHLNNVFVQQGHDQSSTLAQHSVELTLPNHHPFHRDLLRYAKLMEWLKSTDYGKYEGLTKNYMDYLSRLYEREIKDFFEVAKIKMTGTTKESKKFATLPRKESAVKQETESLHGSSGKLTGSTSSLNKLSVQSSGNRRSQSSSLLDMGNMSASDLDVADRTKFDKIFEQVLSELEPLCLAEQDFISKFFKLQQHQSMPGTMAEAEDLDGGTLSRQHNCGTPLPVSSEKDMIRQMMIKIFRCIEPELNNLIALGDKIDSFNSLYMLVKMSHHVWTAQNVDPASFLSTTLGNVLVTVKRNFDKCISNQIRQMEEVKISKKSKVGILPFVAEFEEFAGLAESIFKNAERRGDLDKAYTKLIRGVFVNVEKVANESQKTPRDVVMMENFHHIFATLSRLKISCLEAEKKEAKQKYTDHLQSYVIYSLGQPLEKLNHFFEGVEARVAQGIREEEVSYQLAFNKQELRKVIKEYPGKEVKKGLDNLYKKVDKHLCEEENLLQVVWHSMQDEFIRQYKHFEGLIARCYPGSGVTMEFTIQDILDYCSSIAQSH
Sequence of UniProt P98173 (P98173 whole entry, looked up): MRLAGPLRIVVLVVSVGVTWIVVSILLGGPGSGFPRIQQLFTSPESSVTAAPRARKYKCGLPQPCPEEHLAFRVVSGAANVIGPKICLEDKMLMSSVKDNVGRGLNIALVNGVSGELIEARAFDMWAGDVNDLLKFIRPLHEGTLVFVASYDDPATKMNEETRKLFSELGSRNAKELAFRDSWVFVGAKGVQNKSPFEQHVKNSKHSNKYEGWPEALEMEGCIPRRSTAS
Sequence of UniProt Q15369 (Q15369 whole entry, looked up): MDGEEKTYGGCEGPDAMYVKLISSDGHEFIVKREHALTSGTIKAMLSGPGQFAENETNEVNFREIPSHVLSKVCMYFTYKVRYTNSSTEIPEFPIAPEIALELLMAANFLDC
Sequence of UniProt Q9H4H8 (Q9H4H8 whole entry, looked up): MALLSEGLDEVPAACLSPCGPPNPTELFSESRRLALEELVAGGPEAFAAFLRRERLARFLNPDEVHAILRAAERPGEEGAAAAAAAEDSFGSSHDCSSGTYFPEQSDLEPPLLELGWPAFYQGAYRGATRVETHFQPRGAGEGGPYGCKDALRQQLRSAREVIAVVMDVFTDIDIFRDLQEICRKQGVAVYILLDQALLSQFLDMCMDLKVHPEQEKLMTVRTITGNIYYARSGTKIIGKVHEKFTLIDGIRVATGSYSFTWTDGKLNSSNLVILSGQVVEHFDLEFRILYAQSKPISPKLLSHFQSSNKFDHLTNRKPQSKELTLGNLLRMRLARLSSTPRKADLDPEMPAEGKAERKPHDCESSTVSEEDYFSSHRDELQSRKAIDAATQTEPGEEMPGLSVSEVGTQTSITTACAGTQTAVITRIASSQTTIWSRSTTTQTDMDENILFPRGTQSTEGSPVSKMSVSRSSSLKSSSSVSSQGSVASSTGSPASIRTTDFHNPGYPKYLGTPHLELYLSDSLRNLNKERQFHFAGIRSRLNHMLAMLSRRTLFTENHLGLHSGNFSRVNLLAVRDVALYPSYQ
Sequence of UniProt P34913 (P34913 whole entry, looked up): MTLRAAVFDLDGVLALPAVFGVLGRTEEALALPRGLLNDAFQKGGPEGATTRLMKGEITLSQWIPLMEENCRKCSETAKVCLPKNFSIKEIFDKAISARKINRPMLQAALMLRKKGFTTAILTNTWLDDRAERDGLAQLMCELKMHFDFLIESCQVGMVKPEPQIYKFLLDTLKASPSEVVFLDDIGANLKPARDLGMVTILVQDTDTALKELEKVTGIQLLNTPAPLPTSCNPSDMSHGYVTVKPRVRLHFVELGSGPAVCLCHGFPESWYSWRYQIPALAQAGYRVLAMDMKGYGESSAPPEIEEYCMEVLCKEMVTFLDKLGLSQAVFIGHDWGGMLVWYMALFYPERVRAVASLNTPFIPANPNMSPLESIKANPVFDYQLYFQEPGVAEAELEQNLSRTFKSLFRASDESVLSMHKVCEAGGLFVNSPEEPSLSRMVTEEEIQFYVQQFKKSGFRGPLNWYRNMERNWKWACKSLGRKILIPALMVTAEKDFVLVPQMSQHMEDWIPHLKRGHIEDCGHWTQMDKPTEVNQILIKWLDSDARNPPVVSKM
Sequence of UniProt Q9UJU6 (Q9UJU6 whole entry, looked up): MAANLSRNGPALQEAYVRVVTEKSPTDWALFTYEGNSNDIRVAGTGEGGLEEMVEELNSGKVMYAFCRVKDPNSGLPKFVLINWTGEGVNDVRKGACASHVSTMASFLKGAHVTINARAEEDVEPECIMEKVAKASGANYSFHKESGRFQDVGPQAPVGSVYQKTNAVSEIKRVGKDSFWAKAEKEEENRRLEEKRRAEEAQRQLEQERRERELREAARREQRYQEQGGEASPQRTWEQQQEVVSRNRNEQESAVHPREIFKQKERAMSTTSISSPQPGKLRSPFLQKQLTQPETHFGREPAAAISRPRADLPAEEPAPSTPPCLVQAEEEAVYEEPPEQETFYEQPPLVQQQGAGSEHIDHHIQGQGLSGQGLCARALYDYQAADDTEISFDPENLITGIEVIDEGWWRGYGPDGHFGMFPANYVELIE
Sequence of UniProt Q96DA6 (Q96DA6 whole entry, looked up): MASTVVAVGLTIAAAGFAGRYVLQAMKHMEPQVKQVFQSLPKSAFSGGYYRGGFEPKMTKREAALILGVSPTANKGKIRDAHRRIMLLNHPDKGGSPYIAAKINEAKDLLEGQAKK
Sequence of UniProt P00374 (P00374 whole entry, looked up): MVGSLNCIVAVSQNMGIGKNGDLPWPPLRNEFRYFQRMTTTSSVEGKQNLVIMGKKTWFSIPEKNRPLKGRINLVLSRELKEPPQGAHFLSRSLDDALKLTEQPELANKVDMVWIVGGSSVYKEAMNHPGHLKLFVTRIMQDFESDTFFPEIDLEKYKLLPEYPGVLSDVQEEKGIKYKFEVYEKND

| Target | log2 fold change [1] | log2 fold change (volasertib) | log2 fold change [2] | log2 fold change (epoxomicin) | log2 fold change [3] | log2 fold change [4] | log2 fold change [5] | log2 fold change (rosiglitazone) | log2 fold change [6] | log2 fold change [7] | log2 fold change (saracatinib) | log2 fold change (sotrastaurin) | log2 fold change (alvocidib) | log2 fold change (Tubastatin A) | log2 fold change [8] | log2 fold change (defactinib) | log2 fold change (rucaparib) | log2 fold change [9] | log2 fold change (encorafenib) | log2 fold change [10] |
| --- | --- | --- | --- | --- | --- | --- | --- | --- | --- | --- | --- | --- | --- | --- | --- | --- | --- | --- | --- | --- |
| FAM83D (UniProt Q9H4H8) | -0.097 | -0.139 | 0 | -0.082 | -0.074 | -0.115 | 0.085 | 0.081 | 0.006 | 0.042 | -0.014 | -0.055 | -0.088 | -0.002 | -0.004 | -0.074 | 0.078 | 0.03 | 0.071 | -0.023 |
| DNAJC19 (UniProt Q96DA6) | -0.094 | -0.042 | -0.014 | -0.015 | 0.04 | -0.022 | 0.002 | -0.01 | -0.05 | -0.148 | 0.025 | -0.029 | -0.021 | -0.038 | 0.003 | -0.027 | 0.01 | -0.028 | -0.044 | -0.012 |
| DBNL isoform 3 (UniProt Q9UJU6) | -0.143 | -0.367 (active) | 0.031 | 0.012 | -0.046 | 0.007 | 0.011 | 0.095 | -0.075 | -0.109 | 0.04 | -0.014 | -0.07 | 0.009 | 0.01 | -0.106 | -0.1 | -0.05 | 0.061 | -0.004 |
| ELOC (UniProt Q15369) | -0.009 | -0.016 | 0.042 | 0.028 | 0.006 | -0.087 | 0.108 | 0.011 | -0.033 | -0.014 | 0.008 | 0.01 | -0.074 | 0.035 | 0.025 | -0.033 | -0.021 | 0 | -0.021 | -0.014 |
| DCTN1 isoform 4 (UniProt Q14203) | 0.01 | -0.1 | 0.078 | 0.02 | -0.157 | -0.024 | 0.052 | 0.086 | 0.149 | -0.096 | -0.126 | -0.159 | -0.083 | 0.079 | -0.056 | -0.037 | 0.227 | 0.074 | 0.083 | -0.068 |
| EXOC1 (UniProt Q9NV70) | -0.219 | -0.44 | 0.077 | -0.012 | -0.081 | 0.023 | 0.084 | 0.115 | 0.1 | -0.319 | 0.013 | -0.249 | -0.04 | 0.038 | -0.002 | -0.074 | 0.172 | 0.066 | 0.06 | -0.081 |
| DHRS7B (UniProt Q6IAN0) | -0.079 | -0.147 | -0.043 | -0.106 | 0.004 | 0.059 | -0.002 | 0.021 | -0.122 | 0.538 (active) | -0.003 | 0.148 | -0.18 | -0.019 | 0.051 | -0.067 | 0.029 | 0.071 | -0.008 | -0.016 |
| DUS2 (UniProt Q9NX74) | -0.052 | -0.242 | 0.037 | 0.059 | -0.059 | -0.029 | 0.055 | 0.063 | 0.115 | -0.02 | 0.112 | -0.098 | -0.041 | 0.041 | -0.048 | -0.093 | 0.042 | -0.113 | 0.09 | -0.02 |
| EGLN1 (UniProt Q9GZT9) | 0.117 | -0.001 | 0.048 | 0.078 | -0.011 | -0.004 | 0.007 | 0.035 | -0.006 | -0.052 | -0.01 | -0.074 | -0.003 | -0.296 (active) | 0.065 | -0.027 | 0.114 | 0.03 | 0.001 | 0.002 |
| ERLIN2 (UniProt O94905) | 0.06 | -0.057 | 0.054 | -0.034 | -0.031 | 0.01 | -0.051 | -0.01 | 0.096 | 0.008 | -0.044 | -0.097 | 0.034 | 0 | -0.137 | 0.026 | 0.033 | -0.005 | 0.092 | 0.004 |
| DHFR (UniProt P00374) | 0.002 | -0.11 | 0.088 | -0.013 | -0.101 | -0.077 | 0.091 | 0.046 | 0.113 | 1.64 (active) | -0.193 | 1.66 (active) | 0.215 | 1.77 (active) | -0.115 | -0.109 | 0.39 | 0.036 | 0.109 | -0.059 |
| DAG1 (UniProt Q14118) | 0.149 | 0.048 | -0.008 | 0.023 | -0.039 | -0.044 | 0.012 | -0.007 | -0.075 | 0.243 (active) | -0.033 | 0.1 | -0.026 | -0.021 | -0.093 | -0.032 | -0.014 | 0.052 | 0.002 | 0.007 |
| FAM122A (UniProt Q96E09) | -0.042 | -0.054 | 0.006 | -0.141 | -0.029 | -0.426 (active) | -0.043 | 0.064 | -0.081 | -0.699 (active) | -0.005 | -0.027 | 0 | 0.096 | -0.09 | -0.018 | 0.015 | 0.017 | -0.016 | 0.056 |
| FAM3A (UniProt P98173) | 0.024 | -0.11 | -0.02 | 0.029 | 0.085 | 0.066 | 0.019 | 0.101 | -0.023 | -0.128 | 0.038 | 0.001 | -0.027 | 0.045 | 0.065 | -0.035 | 0.017 | 0.075 | 0.118 | -0.041 |
| CUEDC2 (UniProt Q9H467) | -0.044 | -0.133 | 0.033 | 0.118 | -0.01 | -0.001 | -0.01 | 0.105 | -0.038 | -0.067 | -0.003 | -0.045 | -0.089 | 0.197 | -0.036 | -0.067 | -0.033 | -0.338 (active) | 0.071 | 0.016 |
| EPHX2 (UniProt P34913) | 0.098 | 0.117 | -0.019 | -0.012 | -0.002 | -0.032 | -0.015 | 0.033 | 0.066 | 0.091 | -0.009 | 0.172 | -0.023 | 0.003 | -0.022 | -0.002 | 0.002 | 0.216 | 0.003 | -0.011 |
